Usually AC50 stands for the concentration giving half of the maximal activity seen.

The test system of one test is IYD (gene 389434). Put plainly: CCTE_GLTED_hIYD: CCTE's human Iodotyrosine Deiodinase (xIYD) Inhibition Assay, Great Lakes Toxicology and Ecology Division (GLTED) Lab (AID 2284317; active = hit-call score of the fitted dose curve at least 0.9, where 1 is the maximum;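 also: cell-free human IYD enzyme made in baculovirus insect cells; iodide freed from monoiodotyrosine measured by cerium arsenite color change at 420 nm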). Summed up: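 First, recombinant human IYD (baculovirus-insect cells), MIT and chemical incubated 3 h. Next, iodide isolated on Dowex. Finally, Sandell-Kolthoff rate read at 420 nm, with platewise normalization to MNT and solvent controls.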

A short description of test [1]: CCTE_Deisenroth_5AR_NBTE_donor: CCTE's 5alpha-reductase NanoBRET Target Engagement Assay […], Deisenroth Lab (AID 2284319). As to conditions: actives raise or lower the signal. Summed up: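 HEK293T cells were reverse transfected with an SRD5A2-NanoLuc vector for 20 h, exposed to test chemical (8 points, 10 nM - 29.9 uM) for 3 h, then testosterone tracer for 2 h more. Donor luminescence (460 nm) was read; bidirectional fit versus DMSO.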
A general note: Bioluminescence resonance energy transfer reports proximity on the nanometre scale.

Another test deals with SRD5A2 (gene 6716). Nature of the test: CCTE_Deisenroth_5AR_NBTE_ratio: CCTE's 5alpha-reductase NanoBRET Target Engagement Assay - Ratio, Deisenroth Lab (AID 2284322). Conditions: actives raise or lower the signal. Summed up:
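Reverse-transfect HEK293T with pNLF1-C-SRD5A2, express 20 h. Pre-incubate cells with chemical 3 h (8-point series, 10 nM - 29.9 uM, duplicate). Add testosterone tracer, 2 h more. Add substrate/inhibitor, read donor and acceptor emission.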

In test [2] the test system is Brachyury (BRA) Protein Expression, Deisenroth Lab, TBXT (gene 6862). Nature of the test: CCTE_Deisenroth_DEVTOX-GLR_legacy_Bra: (Legacy) CCTE's DevTox GLR-Endo Assay Evaluation of Brachyury (BRA) Protein Expression, Deisenroth Lab (AID 2284329). As for the experimental part: CCTE_Deisenroth_DEVTOX-GLR_legacy assay is a cell-based, multiplex-readout assay that uses RUES2-GLR, a human pluripotent cell line, with measurements taken at 48 hours after chemical dosing in a 384-well microplateCCTE_Deisenroth_DEVTOX-GLR_legacy_Bra is one of 4 assay components calculated from the CCTE_Deisenroth_DEVTOX-GLR_legacy assay that measures an increase in the percentage of cells in an […] state. It is designed to make measurements of inducible reporter a form of fluorescent protein induction as detected with optical fluorescence microscopy. Percentage Bra+ cells are determined by calculating the number of Bra+ cells divided by cell count. A cell is Bra+ if the cell Bra mean intensity is 5x BMAD above the pluripotent control median cell Bra mean. The assay endpoint was analyzed with bidirectional fitting with the 0.2% DMSO control median percent Bra in the DEVTOX-GLR assay subtracted.Data from the assay component CCTE_Deisenroth_DEVTOX-GLR_legacy_Bra was analyzed into 1 assay endpoint. This assay endpoint, CCTE_Deisenroth_DEVTOX-GLR_legacy_Bra, was analyzed in the positive analysis fitting direction relative to DMSO as the negative control and baseline activity. […] Furthermore, this assay endpoint can be referred to as a secondary readout, because this assay has produced multiple assay endpoints where this one serves as a measure of mesoderm differentiation. […]

Test [3] is described as follows: CCTE_Deisenroth_DEVTOX-GLR_legacy_CellCount: (Legacy) Viability Assessment in CCTE's DevTox GLR-Endo Assay, Deisenroth Lab (AID 2284331). As to conditions: actives raise or lower the signal. The method, then:
CCTE_Deisenroth_DEVTOX-GLR_legacy assay is a cell-based, multiplex-readout assay that uses RUES2-GLR, a human pluripotent cell line, with measurements taken at 48 hours after chemical dosing in a 384-well microplateCCTE_Deisenroth_DEVTOX-GLR_legacy_CellCount is one of 4 assay components calculated from the CCTE_Deisenroth_DEVTOX-GLR_legacy assay that measures an increase in cell count. It is designed to make measurements of nuclei count, a form of cell viability, as detected with optical fluorescence microscopy by Perkin Elmer Harmony nuclei detection algorithm. The assay endpoints were analyzed with bidirectional fitting relative to 0.2% DMSO control in the DEVTOX-GLR assay.Data from the assay component CCTE_Deisenroth_DEVTOX-GLR_legacy_CellCount was analyzed into 1 assay endpoint. This assay endpoint, CCTE_Deisenroth_DEVTOX-GLR_legacy_CellCount, was analyzed with bidirectional fitting relative to DMSO as the negative control and baseline activity. Using nuclei counting, gain or loss-of-signal activity can be used to understand changes in cell viability. Furthermore, this assay endpoint can be referred to as a primary readout, because this assay has produced multiple assay endpoints where this one serves as a measure of cytotoxicity. […]

The next test relates to TTR (gene 7276). Nature of the test: CCTE_GLTED_hTTR_0.5uM: CCTE's human Transthyretin (hTTR) Inhibition Assay, with 0.5uM TTR, Great Lakes Toxicology and Ecology Division (GLTED) Lab (AID 2284320). As for the experimental part: CCTE_GLTED_hTTR is a cell-free, single-readout assay designed to test the chemicals' ability to displace T4 from the human transthyretin (TTR) protein. TTR (at 0.125uM or 0.5uM) is incubated in presence of test chemical for 2 hours during which disrupting chemicals displace ANSA from the TTR protein. Results read fluorescence at 380 excitation and 475 emission.CCTE_GLTED_hTTR_0.5uM is the assay component measured from the CCTE_GLTED_hTTR assay. It is designed to make measurements of fluorescent polarization, using a form of binding reporter, as detected with Fluorescence signals by Fluorescence technology.Data from the assay component CCTE_GLTED_hTTR_0.5uM was analyzed at the assay endpoint CCTE_GLTED_hTTR_0.5uM in the positive analysis fitting direction relative to DMSO as the negative control and baseline of activity. Using a type of binding reporter, loss-of-signal activity can be used to understand a chemical's ability to displace T4 from transthyretin. To generalize the intended target to other relatable targets, this assay endpoint is annotated to the 'transporter' intended target family, where the subfamily is 'hormone carrier protein'.

Test [4] is described as follows: TAMU_PeakParms_SingleDonor1434_Asystole: Texas A&M University (TAMU) 1.5-hr Human Induced Pluripotent Stem Cell (iPSC)-derived Cardiomyocytes Calcium (Ca+2) Flux Assay for Cardiotoxicity: Asystole (quiescence of beating) (AID 2284328; active = hit-call score of the fitted dose curve at least 0.9, where 1 is the maximum). Put shortly:
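Donor 1434 iPSC-cardiomyocytes exposed 90 min at 37C, 5% CO2, to 0.2, 1, 10 and 100 uM in 0.5% DMSO. Ca2+ dye fluorescence gave average peak frequency; POD is EC95, a 95% beat-rate drop versus controls.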

The nature of test [5]: IUF_NPC2-5_cell_number_120hr: Cell Number Assessment at 120 hours in the Leibniz Research Institute for Environmental Medicine (IUF) Neural Progenitor Cell Migration and Differentiation Assay (NPC2-5) (AID 2284308).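 Also: count of Hoechst-stained nuclei in migration zone around plated human neural progenitor spheres.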 As for the experimental part:
IUF_NPC2-5 is a cell-based, multiplexed assay that uses hNPC, a human primary neural progenitor cells, with measurements taken at 72 or 120 hours after chemical dosing in a 96-well plate. Human neural progenitor cells (hNPC) are generated from human fetal brain cortex at gestational week (GW) 16-19. In the neural progenitor cell migration and differentiation assay (NPC2-5), hNPCs grown as spheres are plated on an extracellular matrix and migrate and differentiate out of the sphere core. The processes radial glia migration, neuronal and oligodendrocyte migration as well as neuronal differentiation, neuronal morphology and oligodendrocyte differentiation are studied using automated phase contrast imaging and automated fluorescence imaging in combination with high content image analysis. In parallel, the cell viability is assessed using an alamar blue viability assay and the cytotoxicity using a lactate dehydrogenase dependent membrane integrity assay.IUF_NPC2-5_cell number_120hr is one of 12 assay components measured from the IUF_NPC2-5 assay. […]
Culture protocol: After the cell expansion period the cells are cultured for up to four weeks in which they are passaged every week as described in 3.6. […] The plates are scanned using an automated high content imaging device and all nuclei and their positions are determined automatically based on their intensity and size. […]

Test [6] can be described thus: IUF_NPC2-5_viability_120hr: Viability Assessment at 120 hours in the Leibniz Research Institute for Environmental Medicine (IUF) Neural Progenitor Cell Migration and Differentiation Assay (NPC2-5) (AID 2284312). Put shortly:
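Human fetal neural progenitor spheres (0.3 mm) plated on poly-D-lysine/laminin in N2 differentiation medium, exposed 120 h with half-medium refresh at day 3. Viability by alamar blue resazurin fluorescence; 7 concentrations, DMSO max 0.1%.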

Test [7] in a line: CCTE_Mundy_HCI_iCellGluta_NOG_NeuriteLength: CCTE's Neurite Outgrowth Assay in iCellGluta cells for Neurite Length, Mundy Lab (AID 2284318; active = hit-call score of the fitted dose curve at least 0.9, where 1 is the maximum). Put shortly: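 Automated high-content imaging of betaIII-tubulin (Alexa Fluor-488) and Hoechst-stained cells gave neurite length, normalized to the DMSO baseline.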

Structures are written as SMILES. Inconclusive results are not listed. Calls of active or inactive are those of the source. The calls were made as follows, unless noted: active = hit-call score of the fitted dose curve at least 0.9, where 1 is the maximum; inactive = score below 0.9. Peptide text beside a SMILES is read from it.

For `CCCCC(CC)COC(=O)/C=C/c1ccc(OC)cc1` (centres undefined), the outcome in the test with IYD (gene 389434) was inactive.
Consider `O=C(O)CCC(=O)O`, for which the result (in test [1]; in the test with SRD5A2 (gene 6716)) was inactive.
In the case of `CCCCCCCCCCCCCC(=O)OC(C)C`, the molecule was called inactive (in [1]; in the test with SRD5A2 (gene 6716)).
For the molecule `CC(C)(C)NC(=O)[C@H]1CC[C@H]2[C@@H]3CC[C@H]4NC(=O)C=C[C@]4(C)[C@H]3CC[C@]12C`, the molecule was classed as inactive in [1]. Further, the concentration at half-maximal activity (AC50) in the test on SRD5A2 (gene 6716) is 0.00734 µM (active).
Turning to `O=C(Nc1ccccc1)c1cc(Cl)ccc1O`, the molecule was called inactive with IYD (gene 389434).
In the case of `CC1(C)[C@@H]2CC[C@@]1(C)C(=O)C2`, the molecule was classed as inactive in [2] and in [3].
As to `CCCCC/C=C\C/C=C\CCCCCCCC(=O)O`, the AC50 in the test with IYD (gene 389434) was 137 µM (active).
As to `O=C(O)C(F)(F)C(F)(F)C(F)(F)C(F)(F)C(=O)O`, the concentration at half-maximal activity (AC50) with TTR (gene 7276) was 5.53 µM (active).
For the molecule `CCCCCCCCCCCCc1ccc(O)cc1`, the AC50 with IYD (gene 389434) is 24 µM (active). Moreover, the outcome (in test [1]; in the test on SRD5A2 (gene 6716)) was inactive.
As for `CC1=NN(c2ccc(S(=O)(=O)O)cc2)C(=O)C1N=Nc1ccccc1` (centres undefined), the result in test [1] was inactive. Further, the AC50 in the test with SRD5A2 (gene 6716) was 10 µM (active).
Take `C=CCOC(=O)c1ccc(C(=O)OCC=C)c(C(=O)OCC=C)c1`: the call (in test [1]; in the test with SRD5A2 (gene 6716)) was inactive.
For the molecule `Oc1ccc(-c2ccccc2)c(Cl)c1`, the outcome (in test [1]; with SRD5A2 (gene 6716)) was inactive.
For the molecule `O=S(=O)(O)c1ccc(N=Nc2c(O)ccc3ccccc23)cc1`, the AC50 in test [1] is 13.3 µM (active); in the test with SRD5A2 (gene 6716), 26.6 µM (active).
`CCCCCCCCCC[N+](C)(CCCCCCCCCC)CCC[Si](OC)(OC)OC`: the AC50 in the test on IYD (gene 389434) was 77.2 µM (active); in [1], 33.2 µM (active). Further, the outcome with SRD5A2 (gene 6716) was inactive.
For `CCCCCCCCCCCC(=O)N(C)CC(=O)O`, the molecule was called inactive (in [1]; in the test with SRD5A2 (gene 6716)).
In the case of `C=C[C@@]1(C)CC(=O)[C@]2(O)[C@@]3(C)[C@@H](O)CCC(C)(C)[C@@H]3[C@H](O)[C@H](OC(C)=O)[C@@]2(C)O1`, the AC50 in test [1] is 9.91 µM (active). In the test on SRD5A2 (gene 6716), the result was inactive.
On to `C[N+](C)(C)CCCNS(=O)(=O)C(F)(F)C(F)(F)C(F)(F)C(F)(F)C(F)(F)C(F)(F)C(F)(F)C(F)(F)F`, for which the concentration at half-maximal activity (AC50) with TTR (gene 7276) is 1.04 µM (active).
With `COC(=O)[C@H](Cc1ccccc1)NC(=O)[C@@H](N)CC(=O)O` (H-Asp-Phe-OMe), in test [4], the result was inactive.
In the case of `CCCCNS(=O)(=O)c1ccccc1`, the outcome in [5], in [6] and in [7] was inactive.
On to `CCCCCCCCCCCCCCCCCCOS(=O)(=O)O`, for which the AC50 in the test on IYD (gene 389434) was 19.5 µM (active).
On to `Cc1c(C(=O)c2c[nH]n(C)c2=O)ccc(S(C)(=O)=O)c1C1=NOCC1`, for which the outcome in [5], in test [6] and in test [7] was inactive.
Regarding `CN(C)c1ccc2nc3ccc(=[N+](C)C)cc-3sc2c1`, the AC50 is 2.73 µM (active) in the test with IYD (gene 389434) and 2.95 µM (active) with SRD5A2 (gene 6716). The result in [1] was inactive.
In the case of `COc1ccc(-c2coc3cc(O)cc(O)c3c2=O)cc1`, the outcome in test [1] was inactive. For the same molecule, the AC50 with SRD5A2 (gene 6716) was 23.6 µM (active).
Turning to `O=c1c(O)c(-c2ccc(O)cc2O)oc2cc(O)cc(O)c12`, the AC50 in the test with IYD (gene 389434) was 144 µM (active).
Turning to `CCCCCCCOC(=O)c1ccc(O)cc1`, in the test with IYD (gene 389434), the AC50 is 50.4 µM (active).
For the molecule `O=C(OCc1ccccc1)c1ccc(O)cc1`, the call (in test [1]; in the test with SRD5A2 (gene 6716)) was inactive.
`Cc1noc(NS(=O)(=O)c2ccc(N)cc2)c1C`: the call in test [7] was inactive.
